# Experimental data as given in PubChem BioAssay (NCI).
# Several values for one entry are separate records, joined by “and”; a condition that tells them apart may be missing. Equal entries are not always repeated. Compounds without any hit were thinned out: in the full panel of roughly 83,000, 20% have a hit.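 Cell lines were cultured in 96-well plates, exposed to a single compound concentration, and assessed for percent growth 48 hours later.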 Activity calls are given as the source filed them. How the source made its calls: active means growth percent below 10; inactive means the rest.
# Test system: HL-60(TB) leukemia
# Assay: NCI-60 one-dose screen, 48 h (100 = growth as untreated, 0 = no growth, -100 = all killed)
# Details: 10 µM unless noted
row,SMILES,growth
1,Cc1ccc2nc(C[n+]3ccc4ccccc4c3)ccc2c1,26.1% (inactive)
2,CC(=O)N1c2ccccc2NC2=C(C(=O)N(Cc3ccccc3)C2(C)C)C1c1ccco1 (stereo not given),9.63% (active)
3,CCN(CC)CCCC(C)Nc1cnc(C(=O)Nc2cc(F)cc3cccnc23)cn1 (stereo not given),85.5% (inactive) and 5.69% (active)
4,CC1(C)CC[C@]2(C(N)=O)CC[C@]3(C)C(=CC[C@@H]4[C@@]5(C)C/C(=C/c6cccnc6)C(=O)C(C)(C)[C@@H]5CC[C@]43C)[C@@H]2C1,-24.7% [100 µM] (active)
5,O=C(/C=C/c1cccc(Cl)c1)OCc1ccc2cc1OCC#C/C=C\C#CCO2,81.8% (inactive)
6,Cc1ccc(-c2nc3ccccn3c2/C=C2/C(=O)Nc3cc(Cl)ccc32)cc1,50.3% (inactive)
7,COc1ccc(C(=O)N2NC(=O)/C(=C/c3ccc(F)cc3)N=C2c2ccccc2)cc1,3.84% (active)
8,COc1ccc(C(=O)c2no[n+]([O-])c2C(=O)c2ccc(OC)cc2)cc1,-79.7% (active)
9,CC(=O)[C@H]1CCC/C=C/[C@@H]2C[C@H](O)C[C@H]2[C@H](O)/C=C/C(=O)O1,-54.4% (active)
10,NC1=NN(c2ccccc2)C(=O)/C1=C/c1ccc(Cl)cc1,104% (inactive)
11,CCOc1ccccc1/C=N\N=C\c1ccccc1O,30.6% (inactive)
12,CCCOc1cc2ccccc2cc1C(=O)Nc1nc(NC)c2c(ccc3nccc32)[nH]1,-55.2% (active)
13,Cc1nn(-c2ccc(Cl)cc2)c2ncnc(N/N=C/c3ccccc3O)c12,-4.93% (active) and 1.67% (active)
14,Cc1cc(N2CCCC2)nc(N(CCCNc2ccnc3cc(Cl)ccc23)Cc2ccc3c(c2)OCO3)n1,-62.9% (active)
15,COc1ccc(/C=C\c2cc(OC)c(OC)c(OC)c2)c(NS(=O)(=O)c2ccc(C(C)(C)C)cc2)c1O,6.05% (active)
16,CCc1c(C)c2cc3nc(NCc4ccccc4)oc3c(C)c2oc1=O,80.6% (inactive)
17,Cn1cc(-c2nc(-c3c[nH]c4ccncc34)cs2)c2ccccc21,-41.9% (active)
18,CCCCCCCCCC(=O)Oc1ccc(/C(=C(/C)c2ccccc2)c2ccc(OCCN3CCCC3)cc2)cc1,-30.4% (active)
19,NC(=S)NNC1CCCCC1,67.3% (inactive)
20,C[C@@H]1[C@H]2[C@H](C=C3[C@@H]4CC[C@H]5Cc6nc7c(nc6C[C@]5(C)[C@H]4C[C@@H](O)[C@@]32C)C[C@@H]2CC[C@H]3C4=C[C@@H]5O[C@@]6(CC[C@](C)(CO)O6)[C@@H](C)[C@@]5(O)[C@@]4(C)[C@H](O)C[C@@H]3[C@@]2(C)C7)O[C@]12CCC(C)(C)O2,4.6% (active)

row,SMILES,growth
1,O=C1N=NC2=C1c1c3ccccc3c(O)n1CC2,105% (inactive)
2,C1=C(N2CCCC2)CCC1,56.7% (inactive)
3,CCC(C)C1CCC(O)CC1 (stereo not given),99.3% (inactive)
4,CN1CCN(CC#CCn2c3c(c4ccccc42)C[C@]2(C)[C@H]4CC[C@@H]5[C@H]6[C@H]7OC(=O)[C@@]6(CCC7(C)C)CC[C@@]5(C)[C@]4(C)CC[C@H]2C3(C)C)CC1,66.3% (inactive)
5,Oc1c(Br)cc(Br)c2ccc(Cn3cc(-c4ccccc4C(F)(F)F)nn3)nc12,0.588% (active)
6,NC(=O)C1CC2C=CC1C2 (stereo not given),108% (inactive) and 106% (inactive)
7,COc1nccnn1,185% (inactive)
8,O=c1[nH]c(=S)[nH]c(=O)n1Cc1cccc2ccccc12,101% (inactive)
9,ClC/C=C/CSc1ncnc2nc[nH]c12,97.9% (inactive) and 95.6% (inactive)
10,CCN(CC)CCC(CNc1c2ccc(Cl)cc2nc2ccc(OC)cc12)c1ccccc1 (stereo not given),28.7% (inactive)
11,O=C(Nc1cccc(Cn2c(=O)[nH]c3ccc(Oc4ncccn4)cc3c2=O)c1)c1ccc(Cl)cc1,64.2% (inactive)
12,O=C(N/N=C/c1ccccc1)C(Oc1ccccc1)c1ccccc1 (stereo not given),109% (inactive)
13,COc1ccc2nc3cc(Cl)ccc3c(NCCCNC(C)=O)c2c1,57.7% (inactive)
14,NC(N)=N/N=C(/c1ccccc1)c1ccc(Cl)cc1,105% (inactive)
15,CN(C)CC(=O)Nc1ccc2ncnc(Nc3ccc(Oc4cccc(C(F)(F)F)c4)c(Cl)c3)c2c1,2.72% (active)
16,CCOc1nc(-c2ccccc2)cc2c(O)c(C(=O)N/N=C/c3ccccc3O)[nH]c(=O)c12,133% (inactive)
17,Cc1cc(-c2cc(C)c(N)cc2C)c(C)cc1N,90.2% (inactive)
18,Cc1cc(C(=O)CSc2nc3ccccc3c(=O)[nH]2)c(C)n1C,102% (inactive)
19,O=C(Nc1ccc(Oc2cccc(Cl)c2)c(Cl)c1)c1cnccn1,1.5% (active)
20,CC(=O)c1cccc(NS(=O)(=O)c2cccc(C(=O)Nc3ccc(Br)cc3)c2)c1,48.7% [25 µM] (inactive)
